Holding throughout (test): log2 fold change, soluble protein after heating vs DMSO (PISA); higher = thermal stabilisation; K562 cells, 10 uM, 30 min; active = over 0.2 and 3.5 SD of the protein, either way, in both replicates (recomputed)
Compound in one test: Cc1ccc(NC(=O)c2ccc(CN3CC[C@H](N(C)C)C3)c(C(F)(F)F)c2)cc1Nc1nccc(-c2cncnc2)n1 [bafetinib]
Put shortly:
(§1)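 K562 cells at 2×10^6 cells/mL were given 10 μM compound for 30 min. Aliquots then went through 3 min of heating across 48°C-58°C, were pooled, and were extracted in PBS with 0.5% NP-40 at 4°C, and the supernatant after 21,000xg for 90 min was quantified by TMTpro 16plex LC-MS/MS with channel sums equalised. Thermal stability relative to control samples, from duplicates, is given as log2 fold change.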

Compound in test [1]: Cc1cccc(CC(=O)N2CCc3c2ccc(-c2cn(C)c4ncnc(N)c24)c3F)n1
The method, boiled down: as §1

Compound in another test: Cc1cn(-c2cc(NC(=O)c3ccc(C)c(Nc4nccc(-c5cccnc5)n4)c3)cc(C(F)(F)F)c2)cn1 [nilotinib]
Put shortly: as §1

Compound in test [2]: Cc1nc(Nc2n[nH]c3c2CN(C(=O)N[C@H](CN(C)C)c2ccccc2)C3(C)C)c2sccc2n1
The method, boiled down: as §1

Compound in another test: Cc1nc(Nc2ncc(C(=O)Nc3c(C)cccc3Cl)s2)cc(N2CCN(CCO)CC2)n1 [dasatinib]
Put shortly:
as §1

Compound in test [3]: Cc1ncc(-c2ccnc(Nc3ccc(S(C)(=O)=O)cc3)n2)n1C(C)C
Put shortly:
as §1

Compound in test [4]: Cn1cc(-c2ccc3c(c2)CCN3C(=O)Cc2cccc(C(F)(F)F)c2)c2c(N)ncnc21
Put shortly:
as §1

Compound in test [5]: Cn1cc(-c2ccc3nnc(C(F)(F)c4ccc5ncccc5c4)n3n2)cn1
Put shortly:
as §1

Compound in the next test: Cn1cncc1[C@@](N)(c1ccc(Cl)cc1)c1ccc2c(c1)c(-c1cccc(Cl)c1)cc(=O)n2C [tipifarnib]
Put shortly: as §1

Compound in a further test: FC(F)(F)c1ccc(/C=C/c2nc(COc3ccc(CCCCn4ccnn4)cc3)co2)cc1 [mubritinib]
The method, boiled down:
as §1

Targets with a hit are over-represented here; the source holds about 7,900 in all. About 0.6% of all pairs of compound and target were hits. A number with no mark means an inactive call.

Chain of UniProt Q1KMD3 (Q1KMD3 whole entry, looked up): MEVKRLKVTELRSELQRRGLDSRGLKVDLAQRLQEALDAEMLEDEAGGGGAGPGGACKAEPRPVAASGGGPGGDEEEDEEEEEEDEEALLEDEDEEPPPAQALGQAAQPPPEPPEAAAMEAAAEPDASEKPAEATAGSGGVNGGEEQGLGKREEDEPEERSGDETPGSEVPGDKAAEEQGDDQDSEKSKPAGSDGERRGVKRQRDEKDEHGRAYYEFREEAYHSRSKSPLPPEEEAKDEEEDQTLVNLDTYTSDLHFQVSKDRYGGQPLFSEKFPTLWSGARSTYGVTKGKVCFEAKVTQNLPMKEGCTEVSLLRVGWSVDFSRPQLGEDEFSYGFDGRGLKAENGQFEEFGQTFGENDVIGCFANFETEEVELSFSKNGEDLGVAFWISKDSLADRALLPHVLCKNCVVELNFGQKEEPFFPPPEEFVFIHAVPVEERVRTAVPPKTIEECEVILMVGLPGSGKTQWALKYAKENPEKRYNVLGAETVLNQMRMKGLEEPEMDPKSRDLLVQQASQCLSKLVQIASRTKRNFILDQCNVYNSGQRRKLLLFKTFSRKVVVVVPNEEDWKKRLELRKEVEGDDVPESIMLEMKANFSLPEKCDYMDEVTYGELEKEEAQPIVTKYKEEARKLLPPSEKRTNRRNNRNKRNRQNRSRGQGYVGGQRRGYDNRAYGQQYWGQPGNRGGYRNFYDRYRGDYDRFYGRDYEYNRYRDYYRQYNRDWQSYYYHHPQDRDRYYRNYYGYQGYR
Chain of UniProt P09105 (P09105 whole entry, looked up): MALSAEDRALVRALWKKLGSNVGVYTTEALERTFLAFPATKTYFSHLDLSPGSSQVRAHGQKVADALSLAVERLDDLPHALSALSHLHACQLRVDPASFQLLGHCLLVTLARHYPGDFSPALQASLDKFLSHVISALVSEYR
Chain of UniProt P0C0S5 (P0C0S5 whole entry, looked up): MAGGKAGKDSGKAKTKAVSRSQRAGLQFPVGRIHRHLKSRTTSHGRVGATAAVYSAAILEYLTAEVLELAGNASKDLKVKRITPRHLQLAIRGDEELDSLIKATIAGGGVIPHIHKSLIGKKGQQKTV
Chain of UniProt P05114 (P05114 whole entry, looked up): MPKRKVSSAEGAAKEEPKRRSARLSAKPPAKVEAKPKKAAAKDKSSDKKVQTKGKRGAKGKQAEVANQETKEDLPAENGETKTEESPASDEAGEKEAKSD
Chain of UniProt Q10472 (Q10472 whole entry, looked up): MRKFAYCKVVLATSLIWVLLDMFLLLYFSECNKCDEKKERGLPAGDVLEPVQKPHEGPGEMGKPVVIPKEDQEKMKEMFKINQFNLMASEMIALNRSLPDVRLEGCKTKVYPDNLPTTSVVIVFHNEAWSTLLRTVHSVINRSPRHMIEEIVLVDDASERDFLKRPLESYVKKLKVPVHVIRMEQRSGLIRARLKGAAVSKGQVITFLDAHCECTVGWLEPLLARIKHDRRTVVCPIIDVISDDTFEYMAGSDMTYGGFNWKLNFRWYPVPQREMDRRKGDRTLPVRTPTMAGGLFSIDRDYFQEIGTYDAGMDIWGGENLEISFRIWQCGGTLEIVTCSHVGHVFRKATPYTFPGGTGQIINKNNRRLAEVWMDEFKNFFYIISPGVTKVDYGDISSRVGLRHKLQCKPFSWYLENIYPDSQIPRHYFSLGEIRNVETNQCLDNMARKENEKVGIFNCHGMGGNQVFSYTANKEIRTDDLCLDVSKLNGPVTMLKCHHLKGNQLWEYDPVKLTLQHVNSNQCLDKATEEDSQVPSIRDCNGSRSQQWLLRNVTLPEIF
Chain of UniProt Q9H4A6 (Q9H4A6 whole entry, looked up): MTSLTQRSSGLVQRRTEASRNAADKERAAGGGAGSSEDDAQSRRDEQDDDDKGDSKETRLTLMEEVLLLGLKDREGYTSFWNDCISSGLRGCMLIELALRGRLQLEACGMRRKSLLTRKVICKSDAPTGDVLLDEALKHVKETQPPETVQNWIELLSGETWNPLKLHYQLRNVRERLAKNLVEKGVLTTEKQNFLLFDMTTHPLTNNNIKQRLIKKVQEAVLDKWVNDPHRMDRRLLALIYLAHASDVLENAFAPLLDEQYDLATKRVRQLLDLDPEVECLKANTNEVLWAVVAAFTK
Chain of UniProt P46976 (P46976 whole entry, looked up): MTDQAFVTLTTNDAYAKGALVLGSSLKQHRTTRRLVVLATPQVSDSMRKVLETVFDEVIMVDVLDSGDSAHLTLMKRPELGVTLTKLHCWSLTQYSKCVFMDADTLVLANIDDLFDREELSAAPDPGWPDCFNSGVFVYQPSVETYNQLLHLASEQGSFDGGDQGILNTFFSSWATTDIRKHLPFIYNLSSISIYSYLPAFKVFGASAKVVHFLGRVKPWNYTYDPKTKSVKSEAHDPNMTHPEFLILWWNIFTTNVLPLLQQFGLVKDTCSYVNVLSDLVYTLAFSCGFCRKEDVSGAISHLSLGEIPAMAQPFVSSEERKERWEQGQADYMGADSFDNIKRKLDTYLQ
Chain of UniProt P15260 (P15260 whole entry, looked up): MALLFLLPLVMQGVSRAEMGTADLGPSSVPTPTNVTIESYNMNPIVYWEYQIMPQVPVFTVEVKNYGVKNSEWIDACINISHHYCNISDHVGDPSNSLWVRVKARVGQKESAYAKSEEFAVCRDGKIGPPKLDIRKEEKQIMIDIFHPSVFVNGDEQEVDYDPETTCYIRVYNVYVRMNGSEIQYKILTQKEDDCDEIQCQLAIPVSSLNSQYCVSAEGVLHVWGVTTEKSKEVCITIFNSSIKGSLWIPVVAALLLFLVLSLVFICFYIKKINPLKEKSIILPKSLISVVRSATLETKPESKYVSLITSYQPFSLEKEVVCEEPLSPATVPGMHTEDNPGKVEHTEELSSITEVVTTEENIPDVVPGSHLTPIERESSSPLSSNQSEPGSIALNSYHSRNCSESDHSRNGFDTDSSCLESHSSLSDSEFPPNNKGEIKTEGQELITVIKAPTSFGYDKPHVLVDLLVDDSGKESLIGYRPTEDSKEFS
Chain of UniProt Q6P3S6 (Q6P3S6 whole entry, looked up): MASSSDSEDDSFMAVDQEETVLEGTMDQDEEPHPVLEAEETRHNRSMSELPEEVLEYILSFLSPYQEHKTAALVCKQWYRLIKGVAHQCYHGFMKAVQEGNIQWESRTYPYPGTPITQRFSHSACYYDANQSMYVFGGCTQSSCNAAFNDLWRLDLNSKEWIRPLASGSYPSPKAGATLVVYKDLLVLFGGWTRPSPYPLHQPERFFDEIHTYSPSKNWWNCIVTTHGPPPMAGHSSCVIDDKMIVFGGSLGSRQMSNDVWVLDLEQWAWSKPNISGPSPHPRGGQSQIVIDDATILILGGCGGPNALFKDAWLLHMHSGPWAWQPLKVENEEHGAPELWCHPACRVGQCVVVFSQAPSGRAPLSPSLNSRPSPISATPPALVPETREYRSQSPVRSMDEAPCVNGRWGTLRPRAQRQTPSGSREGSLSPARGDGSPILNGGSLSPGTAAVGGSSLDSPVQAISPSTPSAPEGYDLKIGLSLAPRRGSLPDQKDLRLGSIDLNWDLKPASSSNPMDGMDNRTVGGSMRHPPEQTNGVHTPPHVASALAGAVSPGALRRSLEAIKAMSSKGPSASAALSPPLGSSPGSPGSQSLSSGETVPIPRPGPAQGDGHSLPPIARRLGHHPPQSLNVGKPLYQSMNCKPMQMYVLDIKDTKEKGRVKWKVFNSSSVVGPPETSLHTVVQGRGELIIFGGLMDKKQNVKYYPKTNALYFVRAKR
Chain of UniProt P15976 (P15976 whole entry, looked up): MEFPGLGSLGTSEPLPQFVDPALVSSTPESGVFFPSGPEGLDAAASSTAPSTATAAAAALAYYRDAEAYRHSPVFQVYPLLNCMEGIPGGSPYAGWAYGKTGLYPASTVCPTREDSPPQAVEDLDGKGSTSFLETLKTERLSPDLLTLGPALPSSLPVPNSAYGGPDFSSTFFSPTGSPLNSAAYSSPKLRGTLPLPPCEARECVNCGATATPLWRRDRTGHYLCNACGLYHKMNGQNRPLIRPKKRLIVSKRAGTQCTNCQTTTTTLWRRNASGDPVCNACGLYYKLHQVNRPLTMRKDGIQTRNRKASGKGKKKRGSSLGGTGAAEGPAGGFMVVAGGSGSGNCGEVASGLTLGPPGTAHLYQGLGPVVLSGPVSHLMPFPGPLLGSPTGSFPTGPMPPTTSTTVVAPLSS
Chain of UniProt Q8N2G8 (Q8N2G8 whole entry, looked up): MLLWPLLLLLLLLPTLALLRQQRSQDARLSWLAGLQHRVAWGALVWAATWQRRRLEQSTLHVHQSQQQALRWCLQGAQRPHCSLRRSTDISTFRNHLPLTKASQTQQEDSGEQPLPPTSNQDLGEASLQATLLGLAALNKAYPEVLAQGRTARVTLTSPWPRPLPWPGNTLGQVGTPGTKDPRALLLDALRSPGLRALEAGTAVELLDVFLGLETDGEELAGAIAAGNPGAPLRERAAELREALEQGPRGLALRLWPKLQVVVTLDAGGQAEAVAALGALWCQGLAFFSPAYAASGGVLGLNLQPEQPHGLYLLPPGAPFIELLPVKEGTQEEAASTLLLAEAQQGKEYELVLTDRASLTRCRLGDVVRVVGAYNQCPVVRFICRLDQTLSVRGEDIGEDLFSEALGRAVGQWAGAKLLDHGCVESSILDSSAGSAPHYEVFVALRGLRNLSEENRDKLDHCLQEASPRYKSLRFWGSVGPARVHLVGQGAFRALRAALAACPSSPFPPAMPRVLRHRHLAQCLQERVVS
Chain of UniProt Q13907 (Q13907 whole entry, looked up): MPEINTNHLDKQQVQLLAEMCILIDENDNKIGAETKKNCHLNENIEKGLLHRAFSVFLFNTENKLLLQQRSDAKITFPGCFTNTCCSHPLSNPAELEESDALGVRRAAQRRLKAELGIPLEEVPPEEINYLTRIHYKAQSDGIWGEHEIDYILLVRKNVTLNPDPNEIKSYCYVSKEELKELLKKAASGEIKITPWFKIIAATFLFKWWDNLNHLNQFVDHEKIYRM
Chain of UniProt O15347 (O15347 whole entry, looked up): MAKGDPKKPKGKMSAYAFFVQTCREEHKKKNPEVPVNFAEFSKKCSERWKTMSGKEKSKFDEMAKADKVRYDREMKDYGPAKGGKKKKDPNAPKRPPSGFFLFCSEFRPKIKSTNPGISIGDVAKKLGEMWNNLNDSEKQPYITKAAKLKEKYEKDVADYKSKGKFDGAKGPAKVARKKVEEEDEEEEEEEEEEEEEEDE

As for HBQ1 (UniProt P09105), the log2 fold change was 0.028 with bafetinib; 0.046 in [1]; 0.054 with nilotinib; -0.004 in test [2]; 0.102 with dasatinib; -0.043 in test [3]. The log2 fold change is 0.12 in [4], 0.117 in [5], -0.125 in the test with tipifarnib and 0.039 with mubritinib.
On to HSPA8 (UniProt P11142), for which the log2 fold change with bafetinib is 0.008; in [1], -0.008; with nilotinib, 0.081; in test [2], -0.001; with dasatinib, 0.03; in test [3], -0.003. The log2 fold change in test [4] is -0.029; in test [5], -0.003; with tipifarnib, 0.037; with mubritinib it was -0.002.
Take H2AZ1 (UniProt P0C0S5): the log2 fold change in the test with bafetinib is 0.173; in test [1], -0.204; with nilotinib, -0.138; in [2], -0.029; in the test with dasatinib it was -0.092; in test [3], -0.006. Also, the log2 fold change in [4] was -0.369; in test [5], -0.133; with tipifarnib it was 0.013; with mubritinib, -0.083.
With HNRNPUL2 (UniProt Q1KMD3), the log2 fold change was 0 in the test with bafetinib; -0.083 in [1]; -0.001 with nilotinib; 0.033 in [2]; 0.098 with dasatinib; 0.097 in test [3]. In addition, the log2 fold change was -0.147 in test [4], -0.035 in test [5], 0.03 with tipifarnib and -0.137 in the test with mubritinib.
Turning to HMGN1 (UniProt P05114), the log2 fold change in the test with bafetinib is -0.014; in [1], -0.012; with nilotinib it was -0.022; in test [2] it was 0.057; with dasatinib, 0.146; in [3] it was 0.019. Also, the log2 fold change is -0.022 in test [4], -0.048 in [5], 0.066 with tipifarnib and -0.049 with mubritinib.
As to GYG1 (UniProt P46976), the log2 fold change with bafetinib is 0.237; in test [1], 0.035; with nilotinib it was 0.635 (active); in [2] it was -0.012; in the test with dasatinib it was 0.052; in [3] it was -0.297. Further, the log2 fold change in [4] was -0.06; in [5], -0.11; with tipifarnib, -0.009; in the test with mubritinib it was -0.104.
As to HK2 (UniProt P52789), the log2 fold change with bafetinib is -0.215; in test [1], 0.029; with nilotinib, -0.967 (active); in [2], -0.194; in the test with dasatinib it was -0.106; in test [3], -0.03. Moreover, the log2 fold change was 0.022 in test [4], 0.01 in [5], -0.01 in the test with tipifarnib and 0.046 in the test with mubritinib.
In the case of IDI1 isoform 2 (UniProt Q13907), the log2 fold change is -0.019 with bafetinib; -0.038 in test [1]; 0.049 with nilotinib; 0.022 in [2]; 0.002 with dasatinib; -0.01 in test [3]. Moreover, the log2 fold change in test [4] is 0.096; in test [5] it was -0.012; with tipifarnib, 0.018; with mubritinib it was 0.054.
Turning to GATA1 (UniProt P15976), the log2 fold change in the test with bafetinib was -0.09; in [1], 0.007; with nilotinib it was 0.028; in test [2], 0.033; with dasatinib, 0.157; in [3], -0.008. Besides, the log2 fold change in test [4] is -0.084; in test [5], -0.017; with tipifarnib, -0.015; with mubritinib, -0.033.
Consider GALNT1 (UniProt Q10472), for which the log2 fold change was -0.053 with bafetinib; -0.065 in test [1]; -0.059 with nilotinib; 0.014 in test [2]; 0.014 in the test with dasatinib; 0.142 in test [3]. In addition, the log2 fold change was 0.1 in test [4], -0.093 in test [5], 0.019 with tipifarnib and 0.029 with mubritinib.
Turning to HMGB3 (UniProt O15347), the log2 fold change is -0.057 with bafetinib; -0.009 in [1]; 0.051 with nilotinib; -0.013 in [2]; 0.066 in the test with dasatinib; 0.03 in [3]. The log2 fold change in test [4] is 0.014; in [5], -0.084; in the test with tipifarnib, -0.024; with mubritinib, 0.01.
In the case of GHDC (UniProt Q8N2G8), the log2 fold change was -0.165 with bafetinib; 0.018 in test [1]; 0.036 with nilotinib; -0.001 in [2]; 0.027 in the test with dasatinib; -0.011 in test [3]. Besides, the log2 fold change in test [4] is 0.045; in [5] it was 0.012; with tipifarnib, 0.146; with mubritinib, 0.01.
With IFNGR1 (UniProt P15260), the log2 fold change with bafetinib is -0.262; in test [1], -0.027; in the test with nilotinib, 0.075; in [2], -0.015; in the test with dasatinib it was 0.154; in test [3] it was -0.126. Also, the log2 fold change in test [4] was 0.123; in test [5], -0.123; in the test with tipifarnib it was 0.119; with mubritinib, 0.299.
As for GOLPH3 (UniProt Q9H4A6), the log2 fold change with bafetinib is 0.074; in test [1], 0.032; with nilotinib it was -0.021; in test [2] it was -0.015; with dasatinib, -0.123; in [3], -0.013. Besides, the log2 fold change is 0.02 in test [4], -0.013 in test [5], -0.028 with tipifarnib and 0.07 in the test with mubritinib.
Take FBXO42 (UniProt Q6P3S6): the log2 fold change with bafetinib was -0.014; in test [1], -0.006; with nilotinib, -0.006; in [2] it was 0.028; in the test with dasatinib, -0.036; in test [3], -0.026. For the same target, the log2 fold change in test [4] is 0.137; in [5] it was -0.007; with tipifarnib it was 0.006; in the test with mubritinib, 0.059.

The record behind these values is the supplement of paper PMC10849652.
